# “And” between values parts separate entries of the source, which are not always exact repeats. Identical values can stand only once. Records with an inconclusive call do not appear. A number with no mark means an inactive call. The source made the active and inactive calls. The call rests on the fitted dose curve; in most records, active means well fitted inhibition curve with a large enough effect; inconclusive means small, poorly fitted or top-dose-only effect; inactive means flat fitted curve, though single readings scatter.
# Tested on: astro (control astrocytes)
# Experiment: Drug repurposing screens with cells derived from glioblastoma tumor samples (AID 1345199); further: nearly all actives have a fitted effect of over 40% in size
# Settings: viability, ATP luminescence, 48 h; series mostly up to 45.9 µM; activity, negative = cell killing: at the top concentration
# Experimental: CD133+ cells were isolated from GBM patient biopsies and cultured as neurospheres. Neurospheres from four patients were used to screen the NCATS pharmaceutical collection (NPC) library of approved drugs and bioactive compounds. […] The neurospheres were incubated with drugs for 48 hours in 1536-well format, then assayed with an ATP content cell viability assay. […] These hits were cherry picked to confirm activity in the four original GBM lines screened plus three other slower growing GMB lines (unable to yield enough cells for a full primary screen). Variable activities of the confirmed primary hits in the different GBM patient lines were observed. The patient line 206 responded to the greatest number of compounds and line 923 responded to the least amount of active compounds.
# On the % scale 0 is the no-effect control and ±100 the full control effect; potency means the concentration at half of the fitted maximal effect.
SMILES,"activity, negative = cell killing",Potency
O=C(CCCN1CC=C(n2c(=O)[nH]c3ccccc32)CC1)c1ccc(F)cc1,-12.7%,
Cc1cc2c(OCC(CNC(C)(C)C)OC(=O)c3ccccc3)cccc2[nH]1 (stereo not given),-24.5%,
O=C(NC1CCN(CCc2c[nH]c3ccccc23)CC1)c1ccccc1,-20.6%,
O=C(O)CCC(=O)Nc1ccc(S(=O)(=O)Nc2nccs2)cc1,-22.7% [at 21.2 µM],
CC[N+](C)(CC)CCOC(=O)C(O)(c1ccccc1)C1CCCCC1 (stereo not given),-9.63%,
Cc1ncc(CO)c(C=O)c1O,-6.42%,
CCCc1ncc(C[n+]2ccccc2C)c(N)n1,5.7% [at 21.2 µM],
CN(C)CCOC(=O)C(c1ccccc1)C1(O)CCCC1 (stereo not given),-6.14%,
CCN(CC)CCOC(=O)C1(c2ccccc2)CCCC1,-9.24%,
O=C(O)CCNC(=O)c1ccccc1,-12.6%,
CCOC(=O)[C@H](CCc1ccccc1)N[C@@H](C)C(=O)N1[C@H](C(=O)O)C[C@H]2CCCC[C@@H]21,,inactive
O=C(O)Cc1csc(-c2ccc(Cl)cc2)n1,-6.09%,
FC(F)(F)C(F)(F)C(F)(F)C(F)(F)C(F)(F)C(F)(F)C(F)(F)C(F)(F)Br,-17.7%,
COc1ccc(CCN(C)CCCN2CCc3cc(OC)c(OC)cc3CC2=O)cc1OC,-13.4%,
Cc1ccc(S(=O)(=O)NC(=O)NC2CCCC2)cc1,-13.5%,
O=C1C(O)=C(O)C(=O)C(O)=C1O,-3.73%,
CCOC(=O)[C@H](CCc1ccccc1)N[C@@H](C)C(=O)N1[C@H](C(=O)O)C[C@@H]2CCC[C@@H]21,0.713%,
CC(=O)O[C@]1(C(C)=O)CC[C@H]2[C@@H]3C=C(C)C4=CC(=O)CC[C@]4(C)[C@H]3CC[C@@]21C,-14.2% [at 21.2 µM],
CC(=O)N[C@@H](CCC(=O)O)C(=O)O,-1.11%,
NS(=O)(=O)Cc1noc2ccccc12,-16.7%,

SMILES,"activity, negative = cell killing",Potency
CCc1cc(Cl)c(OC)c(C(=O)NC[C@@H]2CCCN2CC)c1O,-27.9% [at 21.2 µM],
CO[C@H]1C=CO[C@@]2(C)Oc3c(C)c(O)c4c(O)c(c(/C=N/N5CCN(C)CC5)c(O)c4c3C2=O)NC(=O)/C(C)=C\C=C[C@H](C)[C@H](O)[C@@H](C)[C@@H](O)[C@@H](C)[C@H](OC(C)=O)[C@@H]1C,,31.6 µM (active)
N#CCC(=O)NN,-11.2%,
N[C@H](C(=O)O)[C@@H](O)c1ccc(O)c(O)c1,-14.8%,
CCCCN=C(N)N=C(N)N,-19.6%,
Nc1ccc(C(=O)NCC(=O)O)cc1,-9.9% [at 21.2 µM],
COc1ccc2c(c1)c1c3n2CCN(C)C3=NCC1,5.05%,
CCCCCCCCCCCCCC[N+](C)(C)Cc1ccccc1,,12.6 µM (active)
CCc1nn(CCCN2CCN(c3cccc(Cl)c3)CC2)c(=O)n1CCOc1ccccc1,,35.5 µM (active) and 25.1 µM (active)
CCO[C@@H]1O[C@H](C(COCc2ccccc2)OCc2ccccc2)[C@H](OCc2ccccc2)[C@H]1O (stereo not given in full),-29.3% [at 21.2 µM],
CCCCCCCCOc1ccc(C(=O)c2ccccc2)c(O)c1,-15.1%,
CCN(CC)CCNC(=O)c1cc(Br)c(N)cc1OC,-22%,
Cc1ccc(O)c([C@H](CCN(C(C)C)C(C)C)c2ccccc2)c1,-24.3%,
C=C[C@H]1CN2CC[C@H]1C[C@H]2[C@H](O)c1ccnc2ccc(OC)cc12,,inactive
N#C/C(=C1\SCC(c2ccccc2Cl)S1)n1ccnc1 (stereo not given),-7.32%,
NS(=O)(=O)c1cc2c(cc1Cl)NC(CC1CCCC1)NS2(=O)=O (stereo not given),-11.3% [at 21.2 µM],
NC(N)=NN=C(/C=C/c1ccc([N+](=O)[O-])o1)/C=C/c1ccc([N+](=O)[O-])o1,,22.4 µM (active)
CC(C)(C)CC(C)(C)c1ccc(O)c(-n2nc3ccccc3n2)c1,-23.6%,
C#C[C@]1(O)CC[C@H]2[C@@H]3[C@H](C)CC4=C(CCC(=O)C4)[C@H]3CC[C@@]21C,-5.59%,
C#C[C@]1(O)CC[C@H]2[C@@H]3CCC4=CC(=O)CC[C@@H]4[C@H]3CC[C@@]21CC,-19%,
